# High-throughput results deposited in PubChem by National Center for Advancing Translational Sciences (NCATS).
# Marburg entry inh – inhibitors of Marburg virus binding or cell entry; Marburg virus pseudotyped entry inhibition, cell reporter; Potency, µM (doses to about 37.8 µM), usual class: inhibitors; 1.8% of 300,000 active; AID 540276; calls by dose curve; tested in HEK293 cells
# HCMV inh – blocks human cytomegalovirus replication; HFF cells, HCMV-luciferase reporter, 72 h; stronger effect = lower value; activity change, negative = inhibition, % at 57.5 µM; 4.5% of 410,000 active; AID 1259415; in the data active = activity change below about -60%; inconclusive = no clear call, values can overlap the other calls; inactive = above about -39%
#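 Inhibition of viral replication was scored as loss of reporter luminescence in HFFs infected with HCMV-luciferase (MOI 1 PFU/cell) for 72 h; compounds tested at 2 doses, normalized to buffer and Salinomycin controls.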
# Lassa entry inh – blocks Lassa virus binding to or entry into cells | Lassa virus pseudotype entry inhibition, cell reporter | Potency, µM (doses to about 37.9 µM), actives largely listed as inhibitors | 1.2% of 300,000 active | AID 540256; calls by dose curve; tested in HEK293 cells; note: nearly all actives have a fitted effect of over 50% in size
# FMDV antiviral – foot and mouth disease virus antiviral activity; FMDV antiviral cell-based qHTS; Potency, µM (series often up to 57.9 µM), usual class: inhibitors; 1.2% of 410,000 active; calls by dose curve; tested in HEK293T cells; note: read-out not given here; nearly all actives have a fitted effect of over 45% in size
# A number is an active result; - = inactive; ? = inconclusive; . = no result shown; + = active, no number. In the library only some 6.2% were active in any assay of this set; here they are far more common.
SMILES,Marburg entry inh,HCMV inh,Lassa entry inh,FMDV antiviral
CCCN(CCC)[C@H]1CCc2ccc(O)cc2C1,-,.,.,.
O=C(NCCCN1CCCC1)c1cc(Sc2ccc(F)cc2)nc2ccccc12,?,-,.,-
O=C(NCc1ccco1)c1ccc2c(c1)N(Cc1cccc(Cl)c1)C(=O)c1ccccc1S2=O (configuration not stated),.,-,?,-
Cc1cc(-c2ccnc(-n3ncc(C(=O)N(C)CC(O)c4ccccc4)c3C)n2)c(C)s1 (configuration not stated),.,.,.,-
COc1ccc(-c2ccc3c(c2)c(Sc2ccccc2)c(-c2ccccc2)n3C)cn1,.,-,.,-
O=c1[nH]c2ccccc2n1C1CCN(C(CCc2ccccc2)c2nnnn2C2CCCC2)CC1 (configuration not stated),.,-102,.,35µM
CC(C)C1CCN(C(=O)C2CCC(=O)N(CCc3ccc(Cl)cc3)C2)CC1 (configuration not stated),-,-64,-,?
O=C(N/N=C(\c1ccccc1)c1cccnc1)c1cccc(F)c1,?,-112,?,?
Nc1c(C(=O)NCc2ccco2)c2nc3ccccc3nc2n1CCc1ccccc1,-,-69.3,?,-
CC(C)OC(=O)c1cn(Cc2c(F)cccc2F)c2sc(-c3ccc(NC(=O)C(C)C)cc3)c(CN(C)Cc3ccccc3)c2c1=O,.,.,.,-
C[C@@H](O)[C@H]1C(=O)N2C(C(=O)O)=C(SCCN=CN)C[C@H]12,-,.,-,.
COc1ccccc1CN1CC(C(=O)NCC2(O)CCCCC2)CCC1=O (configuration not stated),.,-64.3,.,-
CCOC(=O)c1sc(N2C(=O)c3oc4ccc(F)cc4c(=O)c3C2c2ccc(O)cc2)nc1C (configuration not stated),-,-,-,-
O=S(=O)(c1ccccc1)N1CCN(c2ccnc3cc(Cl)ccc23)CC1,?,?,?,25µM
O=C(C#Cc1ccccc1)c1ccccc1,.,-84,.,?
COC(=O)C1OC2(OC1C(=O)OC)c1ccccc1-c1ccccc12 (configuration not stated),-,-,-,-
COc1ccc2c(c1)[nH]c(=O)c1sc3ccccc3c12,-,.,-,-
Nc1c(C(=O)NCc2ccccc2)c2nc3ccccc3nc2n1CCCN1CCOCC1,?,-,-,-
Brc1ccccc1/C=N/Nc1ccc2ccccc2n1,11µM,-,?,-
Cc1cc(N2CCN(c3nc(-c4ccccc4)cs3)CC2)c2ccccc2n1,-,?,?,28µM
CN(C1CCCCC1)S(=O)(=O)c1ccc(NC(=S)NC(=O)c2cccs2)cc1,18.3µM,-,-,?
COc1ccc(/C=N/NC(=O)c2ccccc2Cl)cc1CSc1nc2ccccc2s1,?,?,13µM,-
Cc1cc(NC(=O)CSc2nnc(-c3ccccc3)o2)no1,-,-,-,-
CCOC(=O)Cn1cnc2c(nnn2-c2ccc(OC)cc2)c1=O,-,-,-,-
O=C1CCCc2nc(N3CCN(C(c4ccccc4)c4ccccc4)CC3)ncc21,?,-,?,22µM
SMILES,Marburg entry inh,HCMV inh,Lassa entry inh,FMDV antiviral
COc1ccc(Nc2nc(-c3c(C)nc4ncccn34)cs2)cc1,.,-98,.,?
Cc1cc(NC(=O)CSc2ccccc2)no1,?,-102,-,-
COc1cc2c(cc1O)CC[C@@H]1[C@@H]2CC[C@]2(C)[C@@H](O)CC[C@@H]12,-,.,?,-
COc1ccc(/C=N/NC(=O)c2cccnc2)cc1CSc1nc2ccccc2s1,-,?,-,35µM
COc1ccc(NS(=O)(=O)c2ccc(I)cc2)cc1N1CCN(C)CC1,.,.,.,-
COC(=O)C[C@H]1C[C@@H]2c3cc(NS(=O)(=O)c4cccc(OC)c4)ccc3O[C@@H]2[C@@H](CO)O1,.,-,.,-
O=c1c(=O)n(-c2cccc(Cl)c2)ccn1Cc1cccc(F)c1,.,-,-,-
CN(CCOc1ccccc1)CC(=O)Nc1cccc(C#N)c1,-,-64.5,-,-
COc1ccccc1C(CCNCc1ccccc1)c1ccc(OC(C)C)cc1 (configuration not stated),.,-102,.,?
CCC(=O)c1ccc(OCC(O)Cn2c(C)nc3ccccc32)cc1 (configuration not stated),6.31µM,-61.7,?,?
COc1ccc(N(C(=O)c2cc(OC)c(OC)c(OC)c2)S(=O)(=O)c2ccc(C)cc2)cc1,.,-,?,-
Cc1cc(NC(=O)CSCC(=O)Nc2ccc(C)c(C)c2)no1,.,+,.,-
Cc1ccc(C(=O)Nc2nc(COc3ccccc3)cs2)s1,-,-75,-,.
O=C(Nc1cccc(C(=O)OCc2cc(=O)n3nc(C4CC4)sc3n2)c1)c1ccc(F)cc1,.,-,-,-
NS(=O)(=O)c1ccc(N=Nc2c(O)[nH]c3ccc(Cl)cc23)cc1,.,.,2.8µM,.
COc1ccc(NC(=O)N(C)C[C@@H]2OCc3cnnn3CCCC(=O)N([C@H](C)CO)C[C@H]2C)c(OC)c1,.,-,.,.
CN(C)c1ccc(NC(=O)c2cnsn2)cc1,?,-,7.1µM,-
CC(C)(C)OC(=O)N[C@@H](Cc1ccccc1)c1nnc(S(=O)(=O)Cc2ccccc2)o1,.,-,.,.
Cc1cccc2sc(N(CCCN(C)C)C(=O)c3ccc(C(=O)c4ccccc4)cc3)nc12,?,-72,-,-
O=C(N/N=C(\c1ccccc1)c1cccnc1)c1ccc(O)cc1,-,-,-,-
[O-][n+]1onc2c3cc(-c4ccccc4)nnc3ccc21,-,-99,-,-
Cc1cc(NC(=O)NC(=O)c2ccc(F)cc2F)n[nH]1,?,-,16µM,-
CCN(CC)C(=O)C1=C(C)N(CCCOC)C(=O)C(CC(=O)NCc2cccs2)C1 (configuration not stated),.,-,.,-
COc1ccc2sc3c(=O)[nH]c4ccccc4c3c2c1,-,-83,-,-
CC[N+](CC)(CC)CCOc1ccc(/C=C/c2ccccc2)cc1,.,-99.1,.,?
SMILES,Marburg entry inh,HCMV inh,Lassa entry inh,FMDV antiviral
O=C(CCn1cccn1)NCc1ccc(Cl)cc1,.,-,-,-
CCN1C(=NCCCCO)NC(c2cccc(C(F)(F)F)c2)C(C(=O)OC)=C1C (configuration not stated),-,.,.,.
O=C(Nc1ccc(CN2CCS(=O)(=O)CC2)cc1)c1ccc(F)cc1,.,-,.,-
N#Cc1cc2c(nc1SCC(N)=O)CCCCC2,-,-,-,-
Oc1c(C(c2ccccc2F)N2CCOCC2)sc2nc(-c3ccco3)nn12 (configuration not stated),.,-,-,-
Nc1ncnc2c1ncn2[C@@H]1O[C@H](C(=O)N2CCN(Cc3ccccn3)CC2)[C@@H](O)[C@H]1O,.,.,.,-
